Molecules are shown by their SMILES. Where “and” joins values, the source holds several entries; their conditions need not be identical. Equal entries are not always repeated. Values without a mark were called inactive.

The assay concerns XIP peptide (Xip251-270) binding. As to the kind of experiment: XIP fragment 251-270 binding compounds – biochemical, small-molecule microarray, fluorescence 635/667 nm, 0.1 µg/mL protein, primary screen (AID 1182). To be noted: fluorescent protein binding, 635 nm, higher = more signal, called active from +8 up or from −8 down.
With `C=C[C@@H](OC)[C@H](O)c1ccc(OCCO)cc1`, the composite z-score is 0.602 and -0.746. As for `COC(=O)C1=C(C)N(Cc2ccccc2)C2=C(C(C)=O)C[C@@](O)(C(=O)OC)C(=O)N2[C@@H]1c1ccccc1`, the composite z-score was 0.411 and 1.64. As for `CO[C@@H]1COC(=O)CC=C[C@H](C)COC(=O)[C@H](C)NC(=O)CC=C[C@H]1C`, the composite z-score was -0.0437.

As to `Cc1ccc(S(=O)(=O)N[C@@H]2COC(=O)CC=C[C@@H](C)[C@@H]3C=C[C@H](O)[C@@H](COC(=O)CC=C[C@H]2C)O3)cc1`, the composite z-score is 0.061 and -0.148. On to `Cc1ccc(S(=O)(=O)OC[C@@H]2CN3[C@@H](CC[C@@H](C)[C@@H]3c3ccc(Br)cc3)C(=O)O2)cc1`, for which the composite z-score was 0.589 and -0.699. With `O=C1[C@H]2[C@H]3[C@H](O)[C@H](O)CC(=NOCc4ccccc4)[C@H]3CC[C@H]2C(=O)N1Cc1ccccc1` the figure was -0.0784. Regarding `C=CCN(C(=O)C(c1cccs1)N(C(=O)/C=C\C(=O)O)C(C)(C)CO)C(C)(C)C` (centres undefined), the composite z-score was 0.075 and -0.479.

For `CON(C)C(=O)c1nnc2c3ccccc3n(S(=O)(=O)c3ccc(C)cc3)c2n1`, the composite z-score is 0.41 and 0.536. In the case of `CCOC(=O)NN=C1C[C@@H](O)[C@@H](O)[C@@H]2[C@@H]3C(=O)N(Cc4ccc5c(c4)OCO5)C(=O)[C@@H]3CC[C@@H]12` it was 0.483; in that of `C[C@@H]1CC[C@H]2C(=O)N3[C@@H](CC[C@@H](C)[C@@H]3c3ccc(-c4ccco4)cc3)C(=O)N2[C@H]1c1ccc(-c2ccco2)cc1`, 1.47.

Regarding `C=CCN1C(=O)[C@]2(O[C@H](CCn3cc(CCO)nn3)[C@@H]([Si](C)(C)c3ccc(OC)cc3)[C@@H]2C)c2cc(N3C(=O)c4cccc5cccc3c45)ccc21`, the composite z-score was 0.0184 and 0.416. In the case of `CCOC(=O)c1ccc(NC(=O)O[C@H]2[C@H](OC(=O)Nc3ccccc3)[C@H](OC(=O)Nc3ccccc3)[C@@H](OC)O[C@@H]2CO)cc1` it was 0.706 and 1.24; in that of `C=CCN(C(=O)C(c1cccs1)N(C(=O)/C=C\C(=O)O)C(C)(C)CO)c1ccc(OC)cc1` (centres undefined), -0.114 and 0.302. With `C[C@@H]1CC[C@@H](C(=O)O)N[C@H]1c1ccc(-c2ccco2)cc1` the figure was 1.06. With `O=C(NN=C1C[C@@H](O)[C@@H](O)[C@@H]2[C@@H]3C(=O)N(Cc4ccc5c(c4)OCO5)C(=O)[C@@H]3CC[C@H]12)OCc1ccccc1` the figure was 0.974; with `C[C@@H]1CN2[C@@H](CC[C@@H](C)[C@@H]2c2ccc(Br)cc2)C(=O)O1`, -0.0537 and -1.1; with `CC(C)=CCCC(C)=CCON=C1C[C@@H](O)[C@@H](O)[C@@H]2[C@@H]3C(=O)N([C@@H](C)c4ccccc4)C(=O)[C@@H]3CC[C@H]12`, 1.32. Consider `CCOC(=O)[C@H](CC(C)C)NC(=O)CCC1CC(OC(=O)NCc2cccc3ccccc23)CC2(CCCC(COC(=O)NCc3ccccc3)O2)O1` (some centres undefined), for which the composite z-score is -0.17. `CCCNC(=O)OC[C@H]1O[C@H](CCON=C(C)CCC(=O)OC[C@H]2O[C@H](C#Cc3ccccc3)C=C[C@@H]2Oc2ccc(C)cc2)C=C[C@@H]1Oc1ccc(OC)cc1`: the composite z-score was -0.238.

For `C=CCN(CCCCC)C(=O)C1N(c2c(Cl)cccc2CO)C(=O)C2C(C(=O)O)C3C=CC21O3` (centres undefined), the composite z-score is -0.421 and -0.228. As to `CC(C)N1CC=CC23O[C@@H]4C=CCCOC(=O)C4[C@H]2C(=O)N(C(C)CO)[C@@H]3C1=O` (some centres undefined), the composite z-score is 1.78 and 0.425. In the case of `CCOC(=O)[C@@H]1CC=C2CC1C(=O)N1CCC[C@@H]1[C@H]2O[Si](C)(C)C(C)(C)C` (some centres undefined) it was -1.06 and -0.793; in that of `CC(C)CCN1CCc2nc(-c3ccccc3)c3c(c2C1)CO[C@@H](C)C3`, 0.105.

Take `CCOC(=O)c1ccc(NC(=O)O[C@H]2[C@H](OC(=O)Nc3ccccc3)[C@@H](OC(=O)Nc3ccccc3)[C@@H](OC)O[C@@H]2CO)cc1`: the composite z-score was 1.73 and 0.466.

For the origin of these results see PubChem BioAssay.
